# Assay results as given in PubChem BioAssay (NCI).
# About 79,000 compounds went through this panel and 15% of them were active in at least one assay; those are over-represented in the sample as a whole. Values without a mark were called inactive. Calls of active or inactive are those of the source. Cut-off read from the data, not from the text of the source: active = growth inhibition above about 70%; inactive = the rest.
# Tests used:
# [1] = NCI Yeast Anticancer Drug Screen. Data for the rad52 strain (AID 147);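 note: 0% = growth of vehicle-treated control cultures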; details: S. cerevisiae rad52 mutant growth inhibition, hits give high values
# In short: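 The repair-mutant yeast strain was incubated with compounds, then growth was read and inhibition derived relative to vehicle.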
# [2] = NCI Yeast Anticancer Drug Screen. Data for the wt1 strain (AID 149);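 note: 0% = growth of vehicle-treated wt1 cultures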; details: S. cerevisiae wt1 strain (SPY 50644) growth inhibition, hits give high values
# In short: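 Using yeast strain wt1, compound-induced growth inhibition was determined against vehicle-treated cultures.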
# [3] = NCI Yeast Anticancer Drug Screen. Data for the rad50EPP+ strain (AID 151);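 note: 0% = growth of vehicle-treated control cultures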; details: S. cerevisiae rad50 mutant strain, hits give high values
# In short: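 Vehicle-normalised growth inhibition; rad50EPP+ yeast strain, altered in DNA damage repair, compound-treated.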
# [4] = NCI Yeast Anticancer Drug Screen. Data for the mgt1 strain (AID 153); details: S. cerevisiae mgt1 mutant growth inhibition, hits give high values
# In short: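 Vehicle-normalized growth inhibition is determined in mgt1 yeast, a strain selected for a defined alteration in DNA repair or cell cycle control.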
# [5] = NCI Yeast Anticancer Drug Screen. Data for the rad50 strain (AID 155);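 note: 0% = growth of vehicle-only cultures of the same strain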; details: S. cerevisiae rad50 strain growth inhibition, hits give high values
# In short: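 Relative growth inhibition (compound vs vehicle) was measured in yeast with a defined repair-gene alteration.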
# [6] = NCI Yeast Anticancer Drug Screen. Data for the mec2-1 strain (AID 157); details: S. cerevisiae mec2-1 strain, hits give high values
# In short: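 Mutant yeast (mec2-1) grown with compound; growth inhibition relative to vehicle control reported.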
# [7] = NCI Yeast Anticancer Drug Screen. Data for the rad14 strain (AID 159);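 note: 0% = growth of vehicle-treated control cultures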; details: S. cerevisiae rad14 strain growth inhibition, hits give high values
# In short: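 Screen for anticancer potential: a yeast strain altered in DNA damage repair is grown with compound, and reduced growth is quantified against vehicle controls.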
# [8] = NCI Yeast Anticancer Drug Screen. Data for the sgs1 mgt1 strain (AID 161);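 note: 0% = growth of cultures given vehicle only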; details: S. cerevisiae sgs1 mgt1 strain, hits give high values
# In short: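 Growth of a repair-deficient yeast mutant was monitored after compound treatment and expressed as inhibition relative to vehicle-treated cultures.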
# [9] = NCI Yeast Anticancer Drug Screen. Data for the CLN2oe strain (AID 163);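 note: 0% = growth of vehicle-only control cultures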; details: S. cerevisiae CLN2oe strain, hits give high values
# In short: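 Compounds are applied to yeast harbouring a defined cell-cycle control change; reduced growth compared with vehicle-treated controls gives the value.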
# [10] = NCI Yeast Anticancer Drug Screen. Data for the cln2 rad14 strain (AID 165);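 note: 0% = growth equal to vehicle treated cultures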; details: S. cerevisiae cln2 rad14 strain, hits give high values
# In short: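 Readout is yeast growth inhibition versus vehicle-treated controls, using a strain with cln2 and rad14 alterations exposed to compound.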
# [11] = NCI Yeast Anticancer Drug Screen. Data for the bub3 strain (AID 167); details: S. cerevisiae bub3 mutant strain, hits give high values
# In short: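 Screening used yeast with an engineered genetic alteration affecting cell cycle control. Compound-exposed cultures were compared with vehicle cultures, and reduced growth was taken as inhibition.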
# [12] = NCI Yeast Anticancer Drug Screen. Data for the wt2 strain (AID 169);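 note: 0% = growth of vehicle-treated yeast cultures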; details: S. cerevisiae wt2 strain growth inhibition, hits give high values
# In short: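 Against vehicle-treated controls, the growth of yeast exposed to each compound was compared, and the inhibition was recorded.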
# [13] = NCI Yeast Anticancer Drug Screen. Data for the mlh1 strain (AID 171);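 note: 0% = growth of vehicle-treated control cultures of the same strain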; details: S. cerevisiae mlh1 strain growth inhibition, hits give high values
# In short: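 Measured: yeast growth. Reference: vehicle-treated controls. Organism: strain with a defined alteration affecting DNA damage repair or cell cycle control, treated with compound.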
# [14] = NCI Yeast Anticancer Drug Screen. Data for the sgs1 strain (AID 173);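 note: 0% = growth of vehicle-only control cultures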; details: S. cerevisiae sgs1 mutant, hits give high values
# In short: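 Each compound was added to cultures of the altered yeast strain. Growth was recorded, and inhibition was derived by comparison with vehicle controls.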
# [15] = NCI Yeast Anticancer Drug Screen. Data for the mlh1 rad18 strain (AID 175); details: S. cerevisiae mlh1 rad18 strain growth inhibition, hits give high values
# In short: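 Genetically defined yeast (DNA repair-deficient) exposed to compounds; growth inhibition determined relative to vehicle.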
# [16] = NCI Yeast Anticancer Drug Screen. Data for the rad18 strain (AID 177); details: S. cerevisiae rad18 mutant growth inhibition, hits give high values
# In short: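 Vehicle-treated cultures served as the baseline for scoring compound-induced growth inhibition in DNA-repair-mutant yeast.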
# [17] = at 5.0 µM (retest, dose inferred, filed as 0.5)
# [18] = at 50.0 µM (retest, dose inferred, filed as 5.0)
structure (smiles),measurement,setting,value
O=C(NNC(=O)OCC(Cl)(Cl)Cl)OCC(Cl)(Cl)Cl,growth inhibition,[1]; at 1.2 µM,0%
same,growth inhibition,[1]; at 3.7 µM,0%
same,growth inhibition,[1]; at 11.0 µM,2%
same,growth inhibition,[1]; at 33.0 µM,2%
same,growth inhibition,[1]; at 100.0 µM,31%
same,growth inhibition,[2]; at 1.2 µM,-1%
same,growth inhibition,[2]; at 3.7 µM,-2%
same,growth inhibition,[2]; at 11.0 µM,-3%
same,growth inhibition,[2]; at 33.0 µM,-3%
same,growth inhibition,[2]; at 100.0 µM,11%
same,growth inhibition,[3]; at 1.2 µM,0%
same,growth inhibition,[3]; at 3.7 µM,-2%
same,growth inhibition,[3]; at 11.0 µM,-1%
same,growth inhibition,[3]; at 33.0 µM,0%
same,growth inhibition,[3]; at 100.0 µM,11%
same,growth inhibition,[4]; at 1.2 µM,0%
same,growth inhibition,[4]; at 3.7 µM,-4%
same,growth inhibition,[4]; at 11.0 µM,48%
same,growth inhibition,[4]; at 33.0 µM,91% (active)
same,growth inhibition,[4]; at 100.0 µM,97% (active)
same,growth inhibition,[5]; at 1.2 µM,-1%
same,growth inhibition,[5]; at 3.7 µM,0%
same,growth inhibition,[5]; [17],-12%
same,growth inhibition,[5]; at 11.0 µM,0%
same,growth inhibition,[5]; at 33.0 µM,1%
same,growth inhibition,[5]; [18],1%
same,growth inhibition,[5]; at 50.0 µM,20.6%
same,growth inhibition,[5]; at 100.0 µM,23%
same,growth inhibition,[6]; at 1.2 µM,-6%
same,growth inhibition,[6]; at 3.7 µM,-8%
same,growth inhibition,[6]; [17],-6%
same,growth inhibition,[6]; at 11.0 µM,-4%
same,growth inhibition,[6]; at 33.0 µM,4%
same,growth inhibition,[6]; [18],6%
same,growth inhibition,[6]; at 50.0 µM,20.9%
same,growth inhibition,[6]; at 100.0 µM,32%
same,growth inhibition,[7]; at 1.2 µM,1%
same,growth inhibition,[7]; at 3.7 µM,1%
same,growth inhibition,[7]; at 11.0 µM,3%
same,growth inhibition,[7]; at 33.0 µM,6%
same,growth inhibition,[7]; at 100.0 µM,26%
same,growth inhibition,[8]; [17],0%
same,growth inhibition,[8]; [18],96% (active)
same,growth inhibition,[8]; at 50.0 µM,90.3% (active)
same,growth inhibition,[9]; at 1.2 µM,-1%
same,growth inhibition,[9]; at 3.7 µM,-5%
same,growth inhibition,[9]; at 11.0 µM,-2%
same,growth inhibition,[9]; at 33.0 µM,9%
same,growth inhibition,[9]; at 100.0 µM,38%
same,growth inhibition,[10]; [17],4%
same,growth inhibition,[10]; [18],11%
same,growth inhibition,[10]; at 50.0 µM,-12.9%
same,growth inhibition,[11]; at 1.2 µM,-3%
same,growth inhibition,[11]; at 3.7 µM,-8%
same,growth inhibition,[11]; [17],-5%
same,growth inhibition,[11]; at 11.0 µM,-6%
same,growth inhibition,[11]; at 33.0 µM,-4%
same,growth inhibition,[11]; [18],7%
same,growth inhibition,[11]; at 50.0 µM,6.9%
same,growth inhibition,[11]; at 100.0 µM,20%
same,growth inhibition,[12]; at 1.2 µM,-2%
same,growth inhibition,[12]; at 3.7 µM,-4%
same,growth inhibition,[12]; at 11.0 µM,29%
same,growth inhibition,[12]; at 33.0 µM,89% (active)
same,growth inhibition,[12]; at 100.0 µM,96% (active)
same,growth inhibition,[13]; at 1.2 µM,-1%
same,growth inhibition,[13]; at 3.7 µM,-2%
same,growth inhibition,[13]; at 11.0 µM,20%
same,growth inhibition,[13]; at 33.0 µM,88% (active)
same,growth inhibition,[13]; at 100.0 µM,96% (active)
same,growth inhibition,[14]; at 1.2 µM,-3%
same,growth inhibition,[14]; at 3.7 µM,-1%
same,growth inhibition,[14]; at 11.0 µM,42%
same,growth inhibition,[14]; at 33.0 µM,92% (active)
same,growth inhibition,[14]; at 100.0 µM,97% (active)
same,growth inhibition,[15]; [17],-1%
same,growth inhibition,[15]; [18],3%
same,growth inhibition,[15]; at 50.0 µM,0.3%
same,growth inhibition,[16]; at 1.2 µM,-1%
same,growth inhibition,[16]; at 3.7 µM,0%
same,growth inhibition,[16]; at 11.0 µM,3%
same,growth inhibition,[16]; at 33.0 µM,13%
same,growth inhibition,[16]; at 100.0 µM,53%
OC(c1ccc(Br)cc1)C(Cl)(Cl)Cl (stereo unspecified),growth inhibition,[1]; at 1.2 µM,-5%
same,growth inhibition,[1]; at 3.7 µM,-1%
same,growth inhibition,[1]; at 11.0 µM,5%
same,growth inhibition,[1]; at 33.0 µM,87% (active)
same,growth inhibition,[1]; at 100.0 µM,98% (active)
same,growth inhibition,[2]; at 1.2 µM,-13%
same,growth inhibition,[2]; at 3.7 µM,-11%
same,growth inhibition,[2]; at 11.0 µM,-1%
same,growth inhibition,[2]; at 33.0 µM,89% (active)
same,growth inhibition,[2]; at 100.0 µM,99% (active)
same,growth inhibition,[3]; at 1.2 µM,4%
same,growth inhibition,[3]; at 3.7 µM,3%
same,growth inhibition,[3]; at 11.0 µM,4%
same,growth inhibition,[3]; at 33.0 µM,38%
same,growth inhibition,[3]; at 100.0 µM,95% (active)
same,growth inhibition,[4]; at 1.2 µM,20%
same,growth inhibition,[4]; at 3.7 µM,-1%
same,growth inhibition,[4]; at 11.0 µM,5%
same,growth inhibition,[4]; at 33.0 µM,89% (active)
same,growth inhibition,[4]; at 100.0 µM,100% (active)
same,growth inhibition,[5]; at 1.2 µM,16%
same,growth inhibition,[5]; at 3.7 µM,14%
same,growth inhibition,[5]; [17],71% (active)
same,growth inhibition,[5]; at 11.0 µM,21%
same,growth inhibition,[5]; at 33.0 µM,84% (active)
same,growth inhibition,[5]; [18],99% (active)
same,growth inhibition,[5]; at 50.0 µM,81.2% (active)
same,growth inhibition,[5]; at 100.0 µM,97% (active)
same,growth inhibition,[6]; at 1.2 µM,-19%
same,growth inhibition,[6]; at 3.7 µM,-19%
same,growth inhibition,[6]; [17],89% (active)
same,growth inhibition,[6]; at 11.0 µM,-1%
same,growth inhibition,[6]; at 33.0 µM,92% (active)
same,growth inhibition,[6]; [18],99% (active)
same,growth inhibition,[6]; at 50.0 µM,86.8% (active)
same,growth inhibition,[6]; at 100.0 µM,99% (active)
same,growth inhibition,[7]; at 1.2 µM,-23%
same,growth inhibition,[7]; at 3.7 µM,-16%
same,growth inhibition,[7]; at 11.0 µM,-7%
same,growth inhibition,[7]; at 33.0 µM,84% (active)
same,growth inhibition,[7]; at 100.0 µM,98% (active)
same,growth inhibition,[8]; [17],3%
same,growth inhibition,[8]; [18],97% (active)
same,growth inhibition,[8]; at 50.0 µM,84.5% (active)
same,growth inhibition,[9]; at 1.2 µM,25%
same,growth inhibition,[9]; at 3.7 µM,10%
same,growth inhibition,[9]; at 11.0 µM,18%
same,growth inhibition,[9]; at 33.0 µM,87% (active)
same,growth inhibition,[9]; at 100.0 µM,97% (active)
same,growth inhibition,[10]; [17],68%
same,growth inhibition,[10]; [18],98% (active)
same,growth inhibition,[10]; at 50.0 µM,80.8% (active)
same,growth inhibition,[11]; at 1.2 µM,-17%
same,growth inhibition,[11]; at 3.7 µM,15%
same,growth inhibition,[11]; [17],-15%
same,growth inhibition,[11]; at 11.0 µM,3%
same,growth inhibition,[11]; at 33.0 µM,91% (active)
same,growth inhibition,[11]; [18],97% (active)
same,growth inhibition,[11]; at 50.0 µM,81.7% (active)
same,growth inhibition,[11]; at 100.0 µM,99% (active)
same,growth inhibition,[12]; at 1.2 µM,-17%
same,growth inhibition,[12]; at 3.7 µM,-15%
same,growth inhibition,[12]; at 11.0 µM,-21%
same,growth inhibition,[12]; at 33.0 µM,78% (active)
same,growth inhibition,[12]; at 100.0 µM,98% (active)
same,growth inhibition,[13]; at 1.2 µM,-10%
same,growth inhibition,[13]; at 3.7 µM,-18%
same,growth inhibition,[13]; at 11.0 µM,-6%
same,growth inhibition,[13]; at 33.0 µM,80% (active)
same,growth inhibition,[13]; at 100.0 µM,97% (active)
same,growth inhibition,[14]; at 1.2 µM,11%
same,growth inhibition,[14]; at 3.7 µM,5%
same,growth inhibition,[14]; at 11.0 µM,14%
same,growth inhibition,[14]; at 33.0 µM,84% (active)
same,growth inhibition,[14]; at 100.0 µM,98% (active)
same,growth inhibition,[15]; [17],62%
same,growth inhibition,[15]; [18],99% (active)
same,growth inhibition,[15]; at 50.0 µM,76.2% (active)
same,growth inhibition,[16]; at 1.2 µM,4%
same,growth inhibition,[16]; at 3.7 µM,4%
same,growth inhibition,[16]; at 11.0 µM,32%
same,growth inhibition,[16]; at 33.0 µM,90% (active)
same,growth inhibition,[16]; at 100.0 µM,98% (active)
